High-throughput results deposited in PubChem by Center for Chemical Genomics, University of Michigan.
Dicer processing – human Dicer pre-microRNA cleavage inhibition | 47,000 compounds, 6% hits | cat-ELCCA pre-miR-21 Dicer processing, chemiluminescence; stronger effect = higher value | AID 1347074 | Q9UPY3 | z-score at 25 µM; in the data active = z-score above about 3, passing the limit was not always enough;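 note: plate controls were vehicle for no effect and no enzyme for full effect; higher signal means more uncleaved substrate so more Dicer inhibition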
* hit, by the source's call. This is one part of a sample in which hits are shown more often than they occur.

SMILES	Dicer processing
Cc1cc(C)nc(SCCc2ccncc2)n1	3.6*
COc1ccc(C(=O)/C(C#N)=C/NC2CCN(Cc3ccccc3)CC2)cc1	0.07
CS(=O)(=O)NCc1ccc(Cl)cc1	-0.83
CCSc1nc(-c2ccc(Cl)cc2)[nH]c(=O)n1	-3.4
COc1cccc(C2CCCC/C2=N/O)c1 (configuration not stated)	0.14
Cc1cccc(C)c1NC(=S)NNC(=O)CCc1ccc(O)cc1	0.1
O=C(O)CCCCCN1C(=O)c2cccc3cccc(c23)C1=O	-0.24
Cc1ccc(N2C(=O)c3oc4ccccc4c(=O)c3C2c2ccccc2)nc1 (configuration not stated)	0.17
CCCN1C(=O)C(=O)c2cc(Br)ccc21	-0.64
Cc1nc(NC2=NCCC(=O)N2)nc2ccccc12	1
CSc1ccc(C2Nc3ccccc3NC3=C2C(=O)CC(c2ccc4c(c2)OCO4)C3)cc1 (configuration not stated)	4.6*
CC(=O)c1ccc2c(c1)N(CCCN1CCC(CCO)CC1)c1ccccc1S2	80
CCOC(=O)C1=C(C)NC2=C(C(=O)CC(c3ccc(OC)cc3)C2)C1c1ccc(OC)c(OC)c1 (configuration not stated)	-0.75
COc1cc2nc3c4ccccc4n(C(C)C)c3nc2cc1OC	3.4*
Cc1ccc(-c2csc(NC(=O)C3C4C=CC(O4)C3C(=O)O)n2)cc1 (configuration not stated)	-1.1
CCCOc1ccccc1C1C2=C(CCCC2=O)Nc2nnnn21 (configuration not stated)	0.26
C=CCOc1c(Cl)cc(CNCCSc2nnnn2C)cc1OC	1.7
CC1=CC(C)C2(CO)COC(c3ccc4c(c3)OCO4)C1C2C (configuration not stated)	-1.3
CCN(CC)S(=O)(=O)c1ccc(-c2ccc(S(=O)(=O)N(CC)CC)s2)s1	0.3
O[C@H]1C2C3CC4C5C3C1C5C1(OCCO1)C42 (some centres not stated)	0.55
CC1CCCCN1C(=O)C1c2ccccc2Oc2ccccc21 (configuration not stated)	1
Cn1nc(OCC(=O)NC(C)(C)C)cc1C(F)(F)F	-1
CCOC(=O)N1CCN(CC(O)COc2cc(C)ccc2C(C)C)CC1 (configuration not stated)	3.5*
O=C(O)CCSc1n[nH]c2nc3ccccc3n12	-1.2
CC(C)c1ccc(NC(=O)CSc2n[nH]c(=O)n2-c2ccccc2)cc1	-0.34
SMILES	Dicer processing
CCOC(=O)C(=O)Nc1sc2c(c1C(=O)OCC)CC(C)(C)OC2	4.8*
O=C(c1ccncc1)N(c1cc2sc(=O)oc2c2ccccc12)S(=O)(=O)c1cccs1	-5.5
O=C(c1cnn2c1NC(c1ccccc1)CC2C(F)(F)F)N1CCCCC1 (configuration not stated)	0.97
Cc1cc(-c2nnc(SCC(=O)c3ccc4c(c3)OCCO4)o2)no1	-1.3
CC(=O)Oc1ccc(-c2nc3ccc(C(=O)O)cc3s2)cc1	0.17
N#CC1(NC2CCCCC2)CCCCC1	0.21
c1ccc(-c2cc3ccccc3nn2)cc1	-1.5
COc1ccc(C(=O)O/C(=C/c2nccn2C(=O)c2ccc(OC)cc2)c2ccc(OC)cc2)cc1	-1.7
O=S(=O)(Nc1cc(C(F)(F)F)cc(C(F)(F)F)c1)c1ccc(Cl)s1	-1.4
Cc1cc(NC(=O)CCC(=O)O)n(C)n1	0.37
O=C1OC(c2ccccc2)=N/C1=C/c1ccc([N+](=O)[O-])s1	-0.07
COc1ccc(S(=O)(=O)Nc2ncccc2C)c(C)c1C	0.47
CC(CC(=O)O)CC(=O)NCc1ccc(Cl)cc1 (configuration not stated)	3.3*
CC(Cc1c[nH]c2ccccc12)C(=O)O (configuration not stated)	5*
c1nc(N2CCCC2)c2c3c(sc2n1)CCCC3	-0.19
CCOC(=O)c1cc2c(NC(=O)c3ccc(Cl)cc3)c(C(=O)OCC)sc2nc1C(F)(F)F	-0.76
O=c1[nH]c2ccc([N+](=O)[O-])cc2nc1/C=C(\O)c1ccccc1	24*
COC(=O)c1ccc([C@@H]2Nc3ccc(C(=O)O)cc3[C@@H]3C=CC[C@@H]32)cc1	1
COC(=O)c1ccc(C#CC(C)(C)O)cc1	0.97
O=C(COC(=O)c1ccccc1Nc1ccccc1F)c1ccccc1	-6.3
Nc1nc2ccccc2n1CCOc1ccc(Br)cc1	2.5
O=C(c1nc2ncccn2n1)N1CCc2ccccc2C1	2
CSc1nnc(-c2ccc(S(=O)(=O)Oc3ccc(Cl)cc3)s2)n1C	0.38
COc1cccc(C2Nc3cccc4cccc(c34)N2)c1O	0.69
COC(=O)c1sc(N2C(=O)C(O)=C(C(=O)c3cccs3)C2c2ccc(F)cc2)nc1C (configuration not stated)	1.4
SMILES	Dicer processing
CCOC(=O)/C=C(\C)Nc1cccc(N/C(C)=C/C(=O)OCC)c1C	-0.68
CCN(CC)Cc1cccc2c1COC2	2.9
Cc1cccc(NC(C(=O)O)c2ccccc2)c1 (configuration not stated)	5.4*
COC(=O)C(O)(NC(=O)c1cccc(C(F)(F)F)c1)C(F)(F)F (configuration not stated)	-0.56
O=C1c2oc3ccc(F)cc3c(=O)c2C(c2ccccc2F)N1CCCN1CCOCC1 (configuration not stated)	0.8
CC(Oc1ccccc1-c1ccccc1)c1n[nH]c(=S)n1-c1ccccc1 (configuration not stated)	3.3*
Cc1cc(C)n2ncc(/C(N)=N/OC(=O)NC(C)C)c2n1	0.1
CCCc1cc2c(=O)c(-c3ccc4c(c3)OCCO4)coc2cc1O	0.45
O=[N+]([O-])c1c(SCCO)ccc2nsnc12	-4.7
Cc1cc2ncc(-c3ccnc(SCc4c(Cl)cccc4Cl)n3)c(C)n2n1	24*
CCOC(=O)c1c(CSC#N)oc2ccc(OC(C)=O)cc12	1.8
CCOc1ccc(S(=O)(=O)Nc2cc(C)ccn2)c(C)c1C	0.29
COc1cccc2c1OC(c1ccc(F)cc1)N1N=C(c3ccccc3O)CC21 (configuration not stated)	8.6*
CSc1nc(/N=C/N(C)C)n(-c2cc(C(F)(F)F)cc(C(F)(F)F)c2)n1	-0.09
CC(C)CNC(=O)Cn1cnc2c1c(=O)n(C)c(=O)n2C	0.1
c1ccc2[nH]c(CCc3nc4ccccc4[nH]3)nc2c1	0.25
Cn1c(=O)n(Cc2ccccc2Br)c2ccccc21	2.5
Cc1onc(-c2ccccc2Cl)c1C(=O)NNc1cccc(C(F)(F)F)n1	0.23
CSc1nnc(-c2ccc(C(C)(C)C)cc2)n1Cc1ccccc1	-0.43
COc1ccc(-n2c(-c3cc(-c4ccccc4)sc3N)n[nH]c2=S)cc1	5.4*
CC(C)OC(=O)c1cc2ccccc2c(=O)s1	-0.39
COc1ccccc1NS(=O)(=O)c1sc2ccc(Cl)cc2c1C	3.3*
COc1ccc(C2/C(=C(\O)c3ccc(Cl)cc3)C(=O)C(=O)N2c2nnc(C)s2)cc1OC (configuration not stated)	4.1*
O=S(=O)(c1ccc(F)cc1)N1CCN(Cc2ccc3c(c2)OCO3)CC1	3.2*
CCNc1nc(SCC(=O)c2ccccc2)nc2sc3c(c12)CCC(C)C3 (configuration not stated)	0.5
SMILES	Dicer processing
COc1ccccc1NC(=O)NC1CCN(c2nccc(C(F)(F)F)n2)CC1	-1.3
O=S(=O)(Nc1ccc(Br)c2cccnc12)c1ccccc1	4.7*
S=c1[nH]nc(-c2ccc(Cl)cc2)n1/N=C/c1cccnc1	-2
O=C(CSc1nc2ccccc2nc1N1CCOCC1)NCc1cccs1	3*
Cc1ccccc1Cn1c(NCC2CCCO2)nc2c1c(=O)n(C)c(=O)n2C (configuration not stated)	1.7
O=C(CSc1ncn[nH]1)Nc1ncccn1	0.99
Oc1ccccc1/C=N/NC(=S)NCCc1ccccc1	12
